# Where a structure was tested more than once in an assay, its records may differ in their call. Activity calls are given as the source filed them. Rule for the calls: active = hit-call score of the fitted dose curve at least 0.9, where 1 is the maximum; inactive = score below 0.9.
# Experiments:
# [1] = read-out: Eotaxin 3, CCL26 (gene 10344); assay: BSK_BF4T_Eotaxin3: BioMAP Diversity Plus: BF4T Assay for Eotaxin 3 Biomarker Activity (AID 2284258); settings: primary human bronchial epithelial cells with fibroblasts
# Outline: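 Co-culture of human bronchial epithelial cells and dermal fibroblasts, exposed to chemicals for 24 h versus DMSO. Eotaxin-3 quantified by ELISA; cytotoxicity checked in parallel cultures by sulforhodamine B total-protein staining.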
# [2] = read-out: Monocyte Chemoattractant Protein-1 (MCP1), CCL2 (gene 6347); assay: BSK_BF4T_MCP1: BioMAP Diversity Plus: BF4T Assay for Monocyte Chemoattractant Protein-1 (MCP1) Biomarker Activity (AID 2284259); settings: primary human bronchial epithelial cells with fibroblasts
# Outline: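 Co-culture of bronchial epithelial cells and dermal fibroblasts dosed with chemical; MCP-1 measured by ELISA 24 h later. Activity fitted in positive direction versus DMSO; cytotoxicity checked by SRB staining in parallel cultures.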
# [3] = read-out: Intercellular Adhesion Molecule 1 (ICAM1), ICAM1 (gene 3383); assay: BSK_BF4T_ICAM1: BioMAP Diversity Plus: BF4T Assay for Intercellular Adhesion Molecule 1 (ICAM1) Biomarker Activity (AID 2284260); settings: primary human bronchial epithelial cells with fibroblasts
# Outline: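 Co-culture of human bronchial epithelial cells and dermal fibroblasts exposed 24 h to chemical; cell-surface ICAM-1 quantified by ELISA. Parallel SRB total-protein staining assessed cytotoxicity; activity fitted relative to DMSO.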
# [4] = read-out: Interleukin-8 (IL8), CXCL8 (gene 3576); assay: BSK_MyoF_IL8: BioMAP Diversity Plus: MyoF Assay for Interleukin-8 (IL8) Biomarker Activity (AID 2284261); settings: primary human lung fibroblasts
# Outline: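 In this multiplexed primary-cell system, fibroblasts from human lung are treated with chemicals, and IL-8 is detected by ELISA at 24 h, with DMSO serving as the negative reference.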
# CD90, THY1 (gene 7070) = assay: BSK_BF4T_CD90: BioMAP Diversity Plus: BF4T Assay for CD90 Biomarker Activity (AID 2284262); settings: primary human bronchial epithelial cells with fibroblasts
# Outline: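 Co-culture of human bronchial epithelial cells and dermal fibroblasts, 24 h compound exposure. Cell-surface CD90 measured by ELISA relative to DMSO; parallel SRB total-protein staining for cytotoxicity.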
# [5] = read-out: Interleukin-8 (IL8), CXCL8 (gene 3576); assay: BSK_BF4T_IL8: BioMAP Diversity Plus: BF4T Assay for Interleukin-8 (IL8) Biomarker Activity (AID 2284263); settings: primary human bronchial epithelial cells with fibroblasts
# Outline: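 Human bronchial epithelial cells with dermal fibroblasts co-culture; IL-8 measured by ELISA 24 hours after dosing, fitted vs DMSO. Cytotoxicity tracked in parallel cultures by SRB total-protein staining.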
# [6] = read-out: Interleukin-1 alpha (IL1a), IL1A (gene 3552); assay: BSK_BF4T_IL1a: BioMAP Diversity Plus: BF4T Assay for Interleukin-1 alpha (IL1a) Biomarker Activity (AID 2284264); settings: primary human bronchial epithelial cells with fibroblasts
# Outline: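 Human bronchial epithelial cells co-cultured with dermal fibroblasts, dosed and read at 24 h. Secreted/surface IL-1α quantified by ELISA; gain-of-signal fitted relative to DMSO baseline. Parallel SRB total-protein staining tracked cytotoxicity.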
# Decorin, DCN (gene 1634) = assay: BSK_MyoF_Decorin: BioMAP Diversity Plus: MyoF Assay for Decorin Biomarker Activity (AID 2284265); settings: primary human lung fibroblasts
# Outline: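 Lung fibroblast cultures, 24 h chemical exposure. Decorin by ELISA, positive fitting direction, DMSO baseline.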
# KRT18 (gene 3875) = assay: BSK_BF4T_Keratin818: BioMAP Diversity Plus: BF4T Assay for Keratin 818 Biomarker Activity (AID 2284266); settings: primary human bronchial epithelial cells with fibroblasts
# Outline: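 Co-culture of human bronchial epithelial cells and dermal fibroblasts, chemical exposure 24 h. Keratin 8/18 measured by ELISA; positive-direction fit vs DMSO. SRB total protein run in parallel cultures for cytotoxicity.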
# [7] = BSK_MyoF_SRB: Viability Assessment in the BioMAP Diversity Plus: MyoF Assay (AID 2284267); settings: primary human lung fibroblasts;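 note: total protein by SRB absorbance in parallel cultures as cytotoxicity measure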
# Outline: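 Cytotoxicity in primary human lung fibroblasts is gauged by SRB total-protein staining 24 h after dosing, with DMSO as the negative control.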
# [8] = read-out: Matrix Metallopeptidase 1 (MMP1), MMP1 (gene 4312); assay: BSK_MyoF_MMP1: BioMAP Diversity Plus: MyoF Assay for Matrix Metallopeptidase 1 (MMP1) Biomarker Activity (AID 2284268); settings: primary human lung fibroblasts
# Outline: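 MMP1 measured by ELISA 24 h after dosing primary human lung fibroblasts; cytotoxicity checked in parallel cultures by sulforhodamine B total-protein staining read at 560 nm.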
# [9] = read-out: TIMP metallopeptidase inhibitor 1 (TIMP1), TIMP1 (gene 7076); assay: BSK_MyoF_TIMP1: BioMAP Diversity Plus: MyoF Assay for TIMP metallopeptidase inhibitor 1 (TIMP1) Biomarker Activity (AID 2284269); settings: primary human lung fibroblasts
# Outline: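 Fibroblasts from human lung are dosed with chemical, cultured 24 h, and assayed for TIMP-1 by ELISA. Increases over the DMSO baseline are scored, with SRB total-protein staining run in parallel for cytotoxicity.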
# [10] = read-out: Matrix Metallopeptidase 1 (MMP1), MMP1 (gene 4312); assay: BSK_BF4T_MMP1: BioMAP Diversity Plus: BF4T Assay for Matrix Metallopeptidase 1 (MMP1) Biomarker Activity (AID 2284270); settings: primary human bronchial epithelial cells with fibroblasts
# Outline: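 Co-culture of human bronchial epithelial cells and dermal fibroblasts; MMP-1 levels measured by ELISA 24 hours after chemical dosing, relative to DMSO. Cytotoxicity checked in parallel cultures by SRB total-protein staining.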
# [11] = read-out: Matrix Metallopeptidase 3 (MMP3), MMP3 (gene 4314); assay: BSK_BF4T_MMP3: BioMAP Diversity Plus: BF4T Assay for Matrix Metallopeptidase 3 (MMP3) Biomarker Activity (AID 2284271); settings: primary human bronchial epithelial cells with fibroblasts
# Outline: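 Co-culture of human bronchial epithelial cells and dermal fibroblasts dosed 24 h; MMP-3 measured by ELISA, positive-direction fit versus DMSO. Cytotoxicity tracked by SRB total-protein staining (560 nm) in parallel cultures.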
# [12] = read-out: Tissue plasminogen activator (tPA), PLAT (gene 5327); assay: BSK_BF4T_tPA: BioMAP Diversity Plus: BF4T Assay for Tissue plasminogen activator (tPA) Biomarker Activity (AID 2284272); settings: primary human bronchial epithelial cells with fibroblasts
# Outline: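 tPA level quantified by ELISA at 24 h post-treatment in bronchial epithelial/dermal fibroblast co-cultures, gain of signal scored against DMSO baseline. Parallel cultures stained with 0.1% SRB (560 nm) to flag overt cytotoxicity.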
# [13] = read-out: Plasminogen Activator Inhibitor-1 (PAI1), SERPINE1 (gene 5054); assay: BSK_BF4T_PAI1: BioMAP Diversity Plus: BF4T Assay for Plasminogen Activator Inhibitor-1 (PAI1) Biomarker Activity (AID 2284273); settings: primary human bronchial epithelial cells with fibroblasts
# Outline: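 Co-culture of human bronchial epithelial cells and dermal fibroblasts exposed to compound for 24 h. PAI-1 measured by ELISA; activity fitted in positive direction versus DMSO. Parallel SRB staining assessed overt cytotoxicity.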
# [14] = BSK_BF4T_SRB: Viability Assessment in the BioMAP Diversity Plus: BF4T Assay (AID 2284274); settings: primary human bronchial epithelial cells with fibroblasts
# Outline: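 Co-culture of human bronchial epithelial cells and dermal fibroblasts (BioMAP BF4T) exposed 24 h. Total protein by sulforhodamine B staining (0.1% SRB after 10% TCA fixation, 560 nm) in parallel cultures; fitted vs DMSO.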
# [15] = read-out: urokinase Plasminogen Activator (uPA), PLAU (gene 5328); assay: BSK_BF4T_uPA: BioMAP Diversity Plus: BF4T Assay for urokinase Plasminogen Activator (uPA) Biomarker Activity (AID 2284275); settings: primary human bronchial epithelial cells with fibroblasts
# Outline: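 Co-culture of human bronchial epithelial cells and dermal fibroblasts; uPA quantified by ELISA 24 hours after dosing, fitted relative to DMSO. Parallel SRB total-protein staining assessed overt cytotoxicity.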
# [16] = read-out: Matrix Metallopeptidase 9 (MMP9), MMP9 (gene 4318); assay: BSK_BF4T_MMP9: BioMAP Diversity Plus: BF4T Assay for Matrix Metallopeptidase 9 (MMP9) Biomarker Activity (AID 2284276); settings: primary human bronchial epithelial cells with fibroblasts
# Outline: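 Co-culture of human bronchial epithelial cells and dermal fibroblasts dosed for 24 h; MMP-9 quantified by ELISA and fitted upward versus DMSO. Cytotoxicity monitored in parallel cultures by SRB total-protein staining at the biomarker time point.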
# [17] = read-out: Interleukin-8 (IL8), CXCL8 (gene 3576); assay: BSK_IMphg_IL8: BioMAP Diversity Plus: IMphg Assay for Interleukin-8 (IL8) Biomarker Activity (AID 2284277); settings: primary human endothelial cells with macrophages
# Outline: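 Co-culture of human venular endothelial cells and macrophages exposed to chemicals for 24 h; IL-8 quantified by ELISA and compared against the DMSO baseline, with SRB total-protein staining in parallel cultures for cytotoxicity.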
compound,measurement,setting,value
Cn1cnc([N+](=O)[O-])c1Sc1ncnc2nc[nH]c12,outcome,[1],inactive
same,outcome,[2],inactive
same,outcome,[3],inactive
same,outcome,[4],inactive
same,outcome,"CD90, THY1 (gene 7070)",inactive
same,outcome,[5],inactive
same,outcome,[6],inactive
same,outcome,"Decorin, DCN (gene 1634)",inactive
same,outcome,KRT18 (gene 3875),inactive
same,outcome,[7],inactive
same,outcome,[8],inactive
same,outcome,[9],inactive
same,outcome,[10],inactive
same,outcome,[11],inactive
same,AC50,[12],7.93 µM (active)
same,outcome,[12],inactive
same,outcome,[13],inactive
same,outcome,[14],inactive
same,outcome,[15],inactive
same,outcome,[16],inactive
same,outcome,[17],inactive

# Source: PubChem BioAssay (EPA / NIEHS)
